From PubChem BioAssay AID1010 (Sanford-Burnham Center for Chemical Genomics, 2008) come the findings set out here.

Screen size: about 48,000 compounds; about 160 (0.33%) were called active. Many of the other results were omitted from the sample, so actives are more common in it than they were. Unmarked numbers belong to inactive results.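 The calls were made as follows: active = survival measured by cellular ATP above 50% at 15 µg/ml in the first screen; inactive = the rest.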

The experiment is described as follows: protection against thapsigargin ER stress killing – CSM14.1 cells, ATP luminescence, primary screen (AID 1010).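 Also: cell death triggered by about 15 µM thapsigargin; ATP read 24 h after thapsigargin was added; plate controls were thapsigargin with DMSO for no effect and DMSO without thapsigargin for full effect.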 Conditions: CSM14.1 thapsigargin ER stress survival, stronger effect = higher value, screened at 15 µg/mL (by protocol).
Turning to `COc1ccc2ccccc2c1-c1cc(C(=O)NN)[nH]n1`, the relative survival (cellular ATP) is -1%.
As for `COc1ccc(C2Sc3ccccc3NC3=C2C(=O)c2ccccc23)cc1` (stereo not drawn), the relative survival (cellular ATP) was 5.1%.
As to `C/C(=N\NC(=O)c1cccc([N+](=O)[O-])c1)c1cccnc1`, the relative survival (cellular ATP) is 2.9%.
For the compound `Cc1ccc(C(=O)Nc2ccc(Cl)cc2)o1`, the relative survival (cellular ATP) was 2.1%.
The same measure for `CCOc1nc(-c2ccccc2)cc(-c2ccc(Br)cc2)n1`: 1.9%; for `CC(C)(C)C(=O)CN1C2=NCCN2c2ccccc21`: -3.6%.
As for `NC(=O)c1c(NC(=O)c2ccccc2F)sc2c1CCCCCC2`, the relative survival (cellular ATP) was 57.3% (active).
In the case of `CCOCCOC(=O)c1ccc(NC(=O)c2ccccc2C)cc1`, the relative survival (cellular ATP) was 7.2%.
`CCCCOc1ccccc1C1Nc2ccccc2NC2=C1C(=O)CC(c1ccc(OC)c(OC)c1)C2` (stereo not drawn): the relative survival (cellular ATP) is 76.5% (active).
Consider `CC(=O)Oc1ccc2occ(C(=O)c3ccc(C)cc3)c2c1`, for which the relative survival (cellular ATP) was -6.1%.
`O=C(CCc1ccccc1)Nc1ccccc1-c1ccccc1`: the relative survival (cellular ATP) is 2.5%.
Regarding `COc1cc(NC(=O)c2cc(Cl)c(OC)c(Cl)c2)ccc1NC(=O)c1ccco1`, the relative survival (cellular ATP) is -1.3%.
On to `CCOc1cc(OCC)cc(C(=O)Nc2cc3nn(-c4ccc(OC)cc4)nc3cc2C)c1`, for which the relative survival (cellular ATP) was 4.3%.
As to `O=C1C=CC(=O)N1Nc1c(Cl)cc(Cl)cc1Cl`, the relative survival (cellular ATP) was -7.8%.
As to `CSc1ccc(CN2CCN(C(=O)c3cccc(F)c3)CC2)cc1`, the relative survival (cellular ATP) was 7.7%.
On to `COc1cc(OC)cc(C(=O)N/N=C(\C)CC(=O)Nc2ccccc2-c2ccccc2)c1`, for which the relative survival (cellular ATP) is 66% (active).
The same measure for `O=C(CSc1nnc(-c2cccs2)n1-c1ccccc1)c1cccc([N+](=O)[O-])c1`: -3.1%; for `O=C(NCCCCOc1ccccc1)C(O)(c1ccccc1)c1ccccc1`: 5.8%.
Turning to `CC(=O)C1=C(O)C(=O)N(CC2CCCO2)C1c1ccc(C(C)C)cc1` (stereo not drawn), the relative survival (cellular ATP) is -5.9%.
As for `O=C1NC(=S)S/C1=C\c1ccccc1OS(=O)(=O)c1ccc([N+](=O)[O-])cc1`, the relative survival (cellular ATP) was 3.7%.
In the case of `CCCCS(=O)(=O)CC(O)COc1ccccc1` (stereo not drawn), the relative survival (cellular ATP) is 10.3%.
The value for `CCSc1nnc2c(n1)OC(c1ccc(-c3ccc(Cl)cc3)o1)Nc1ccccc1-2` (stereo not drawn) was 4.5%.
Consider `O=C(N/C(=C/c1ccc(-c2cccc(C(F)(F)F)c2)o1)C(=O)N1CCOCC1)c1ccc(Cl)cc1`, for which the relative survival (cellular ATP) was 1%.
Regarding `CSCCOC(=O)COc1ccc(/C=N/NC(=O)c2ccc(CN3CCOCC3)cc2)cc1`, the relative survival (cellular ATP) was 9.5%.
For the compound `COc1cc(OC)cc(C(=O)N2CCN(C)CC2)c1`, the relative survival (cellular ATP) was 4.1%.
In the case of `CC(N=Cc1ccccc1O)C12CC3CC(CC(O)(C3)C1)C2` (stereo not drawn), the relative survival (cellular ATP) is -0.1%.
In the case of `O=C(NC1CCCCCC1)c1ccc([N+](=O)[O-])o1`, the relative survival (cellular ATP) was -27.9%.
With `CC1(C)CC(=O)C2=C(C1)Nc1ccccc1N(C(=O)Cc1ccccc1)C2c1cccc(F)c1` (stereo not drawn), the relative survival (cellular ATP) is 0.5%.
Regarding `O=C(c1ccc(C#CC2(O)CCCCC2)cc1)N1CCN(c2ccccc2Cl)CC1`, the relative survival (cellular ATP) was 94.4% (active).
As for `COc1cccc(/C=N/NC(=O)c2cc(-c3ccc4ccccc4c3)n[nH]2)c1`, the relative survival (cellular ATP) is 5.9%.
The same measure for `OC1(C#Cc2ccccc2)CCN(Cc2ccccc2)CC1`: -6%; for `CC1=C(C(=O)Nc2ccccc2)C(c2ccco2)N2C(=O)CSC2=N1` (stereo not drawn): 2.3%; for `Cc1ccc(NC(=O)CC2Nc3cc(C)c(C)cc3NC2=O)cc1` (stereo not drawn): 6.1%.
As for `COC(=O)C1=C(C)NC2=C(C(=O)CC(c3ccccc3)C2)C1c1cccc(I)c1` (stereo not drawn), the relative survival (cellular ATP) was 22.6%.
Take `O=C(Nc1cccc(Br)c1)c1ccc(N2C(=O)c3cccnc3C2=O)cc1`: the relative survival (cellular ATP) is 4.6%.
As to `COc1ccc(C2CC(=O)C3=C(C2)Nc2ccccc2NC3c2cccc(C)c2)cc1` (stereo not drawn), the relative survival (cellular ATP) is 102% (active).
`COc1cccc(/C=N/N2CCN(Cc3ccc(Cl)cc3)CC2)c1`: the relative survival (cellular ATP) was -4.1%.
Turning to `CCCCCCCCC(=O)N/N=C/c1ccsc1C`, the relative survival (cellular ATP) is 2.5%.
As for `COc1ccc(C2CC(=O)C3=C(C2)Nc2ccccc2NC3c2cccc(Cl)c2)cc1` (stereo not drawn), the relative survival (cellular ATP) is 6.7%.
Regarding `O=C(Nc1ccc(Br)c(Cl)c1)C(c1ccccc1)c1ccccc1`, the relative survival (cellular ATP) is 4.5%.
With `CCc1c(C)sc(NC(=O)CCc2ccc(OC)cc2)c1C#N`, the relative survival (cellular ATP) is 4.9%.
For the compound `CCOC(=O)c1ccc(NS(=O)(=O)c2cc(C(=O)Nc3ccccc3)ccc2C)cc1`, the relative survival (cellular ATP) was 4.6%.
Take `O=C(NCCc1ccccc1)/C(=C/c1ccc(-c2cccc([N+](=O)[O-])c2)o1)NC(=O)c1ccccc1`: the relative survival (cellular ATP) was 8.1%.
In the case of `CC1=C(C(=O)Nc2ccccc2)C(c2ccc3c(c2)OCO3)NC(=S)N1` (stereo not drawn), the relative survival (cellular ATP) is 10.1%.
Regarding `O=C(Nc1ccc(Cc2ccncc2)cc1)C(c1ccccc1)c1ccccc1`, the relative survival (cellular ATP) is 43.5%.
The value for `COc1ccccc1/C=N/NC(=O)c1cc(C23CC4CC(CC(C4)C2)C3)[nH]n1` was 3%.
The same measure for `CC1(C)Nc2ccc(OC(=O)c3ccccc3Br)cc2-c2c1ssc2=S`: -1%; for `CCO/N=C1/CC(c2ccccc2)Cc2onc(C)c21` (stereo not drawn): 13.2%; for `COc1cc(NC(=O)COc2ccc(Br)cc2C(C)(C)C)c(OC)cc1Cl`: 11.7%.
As for `CC(=O)N1C(=O)c2cccc3cccc1c23`, the relative survival (cellular ATP) was 17.3%.
In the case of `CC1(C)CC(=O)C2=C(C1)NC1=C(C(=O)CC(C)(C)C1)C2c1ccccc1Cl`, the relative survival (cellular ATP) is 9.2%.
Regarding `CCN(C(=O)c1sc(NC(=O)c2ccc(Cl)cc2)c(C#N)c1C)C1CCCCC1`, the relative survival (cellular ATP) is 2.3%.
Take `Cc1ccc(Cl)cc1NC1=CC(=O)CC(C)(C)C1`: the relative survival (cellular ATP) was 10.7%.
Turning to `COc1cccc(C(=O)Nc2ccccc2C(F)(F)F)c1`, the relative survival (cellular ATP) is 5.4%.
The same measure for `Oc1c(/C=C2/C=Nc3ccccc32)sc(=S)n1Cc1ccccc1`: 11%; for `COc1ccc(/C=C2\SC(=S)N(CC(=O)OCCN(C)C)C2=O)cc1`: -6.1%.
In the case of `COc1cccc(OCCCCOc2ccccc2OC)c1`, the relative survival (cellular ATP) is 6%.
The same measure for `C=CCc1c(C)nc(-c2ccccc2)nc1Nc1ccc(C(=O)O)cc1`: 0.2%.
